Measured values from PubChem BioAssay (NCATS).
Where “and” joins values, the source holds several entries; their conditions need not be identical. Equal entries are not always repeated. Results filed as inconclusive are left out. Calls of active or inactive are those of the source. Unless noted, the call rests on the fitted dose curve; in most records, active means well fitted curve in the direction sought with a large enough effect; inconclusive means small, poorly fitted or top-dose-only effect, or another doubt; inactive means no such curve, though single readings can be large; an effect the other way counts as inactive or inconclusive.

How the values were obtained:
[1] = target: Peptidyl-prolyl cis-trans isomerase NIMA-interacting 1 (Homo sapiens) (UniProt Q13526); test: qHTS Validation Assay to Find Inhibitors of Pin1 (AID 504536; active means well fitted inhibition curve with a large enough effect in the polarisation, with a control signal flat, not every such curve was filed as active; the % refers to the polarisation;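 further: 0% = full Pin1 enzyme wells and -100% = no-enzyme wells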)
Peptidyl-prolyl cis-trans isomerase NIMA-interacting 1 (Homo sapiens), sequence (Q13526 whole entry, looked up): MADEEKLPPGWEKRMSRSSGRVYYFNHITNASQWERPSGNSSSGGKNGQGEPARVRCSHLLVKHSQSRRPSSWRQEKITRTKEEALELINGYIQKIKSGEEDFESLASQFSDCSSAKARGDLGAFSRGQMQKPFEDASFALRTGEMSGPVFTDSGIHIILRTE
Outline: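 Fluorescence polarization competition: compounds (titration) displace HiFluor-488-labeled Pin1-1b peptide from Pin1 (0.3 uM final) in pH 7.5 HEPES buffer with DTT, 10 min at room temperature; %Activity normalized to no-enzyme wells, curves fitted.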

[2] = target: Phosphoglycerate kinase, glycosomal (Trypanosoma brucei brucei) (UniProt P07378); test: qHTS Validation Assay to Find Inhibitors of Phosphoglycerate Kinase (AID 504547);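 further: control wells lack PGK and mark full inhibition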
Phosphoglycerate kinase, glycosomal (Trypanosoma brucei brucei), sequence (P07378 whole entry, looked up): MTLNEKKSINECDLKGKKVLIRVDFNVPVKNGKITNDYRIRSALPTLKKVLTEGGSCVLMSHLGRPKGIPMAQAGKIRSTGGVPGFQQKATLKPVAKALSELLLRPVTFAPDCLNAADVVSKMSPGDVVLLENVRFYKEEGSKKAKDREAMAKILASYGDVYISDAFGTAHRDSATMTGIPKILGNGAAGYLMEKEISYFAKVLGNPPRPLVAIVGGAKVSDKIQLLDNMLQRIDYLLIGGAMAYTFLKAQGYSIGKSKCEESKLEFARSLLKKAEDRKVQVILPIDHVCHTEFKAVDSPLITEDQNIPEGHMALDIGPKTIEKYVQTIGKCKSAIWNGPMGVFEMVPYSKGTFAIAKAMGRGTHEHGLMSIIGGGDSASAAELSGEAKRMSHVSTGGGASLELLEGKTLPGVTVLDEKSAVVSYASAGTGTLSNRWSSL
Outline: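 PGK activity was coupled to GAPDH (100nM final), which generates the unstable substrate 1,3-bisphosphoglycerate in-well. Reactions ran 60 minutes at room temperature in 100mM TEA pH 7.6, 5mM MgCl2, 0.01% Tween-20, then Kinase-Glo Plus luminescence was read.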

[3] = target: phosphoglycerate mutase (Leishmania major) (UniProt Q4Q090); test: qHTS Validation Assay to Find Inhibitors of Phosphoglycerate Mutase (AID 504548);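 further: end-point luminescence from Kinase-GloPlus after the PGAM reaction; series mostly up to about 58 µM; on the % scale 0 is the no-effect control and ±100 the full control effect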
phosphoglycerate mutase (Leishmania major), sequence (Q4Q090 1-553): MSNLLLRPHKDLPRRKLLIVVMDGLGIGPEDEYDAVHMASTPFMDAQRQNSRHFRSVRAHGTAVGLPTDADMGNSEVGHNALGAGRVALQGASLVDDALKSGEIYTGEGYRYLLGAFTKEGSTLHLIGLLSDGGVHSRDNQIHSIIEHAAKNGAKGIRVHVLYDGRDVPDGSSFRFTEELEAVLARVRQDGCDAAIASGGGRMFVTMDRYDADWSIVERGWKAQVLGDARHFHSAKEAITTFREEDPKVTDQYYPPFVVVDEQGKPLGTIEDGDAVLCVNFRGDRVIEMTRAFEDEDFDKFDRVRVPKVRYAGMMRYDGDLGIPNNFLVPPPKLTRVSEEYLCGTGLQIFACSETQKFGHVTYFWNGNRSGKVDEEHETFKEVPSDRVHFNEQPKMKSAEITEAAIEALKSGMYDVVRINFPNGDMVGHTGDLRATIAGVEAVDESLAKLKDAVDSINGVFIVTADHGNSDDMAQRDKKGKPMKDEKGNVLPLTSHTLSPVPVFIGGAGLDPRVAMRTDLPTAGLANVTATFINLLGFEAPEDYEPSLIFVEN
Outline: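 L. major PGAM (1.25nM final) was added to substrate buffer and pinned compound, incubated 45 minutes at room temperature, then Kinase-GloPlus added; luminescence read after 10 minutes. Buffer: 100 mM TEA pH 7.6, 5 mM MgCl2, 0.01% Tween-20.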

[4] = qHTS for Inhibitors of ATXN expression: Validation of Cytotoxic Assay (AID 588349); further: on the % scale 0 is the no-effect control and ±100 the full control effect
Outline: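 HEK293 cells treated with titrated compound for 72 hr at 37 degrees C; viability read as intracellular ATP by CellTiter Glo luminescence.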

[5] = qHTS for Inhibitors of ATXN expression: Validation (AID 588378); further: series mostly up to about 57 µM; on the % scale 0 is the no-effect control and ±100 the full control effect; nearly all actives have a fitted effect of over 75% in size
Outline: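 Validation of ATXN2 expression inhibitors uses a cell-based luciferase fusion reporter in HEK293 cells, with 24 h compound exposure and paired viability (fluorescence) and reporter (luminescence) end-point reads.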

[6] = target: Estrogen receptor (Homo sapiens) (UniProt P03372); test: qHTS assay for small molecule agonists of estrogen receptor alpha signaling (AID 588514; calls by dose curve;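 further: 0% = vehicle only and 100% = reference agonist; nearly all actives have a fitted effect of over 70% in size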)
Estrogen receptor (Homo sapiens), sequence (P03372 whole entry, looked up): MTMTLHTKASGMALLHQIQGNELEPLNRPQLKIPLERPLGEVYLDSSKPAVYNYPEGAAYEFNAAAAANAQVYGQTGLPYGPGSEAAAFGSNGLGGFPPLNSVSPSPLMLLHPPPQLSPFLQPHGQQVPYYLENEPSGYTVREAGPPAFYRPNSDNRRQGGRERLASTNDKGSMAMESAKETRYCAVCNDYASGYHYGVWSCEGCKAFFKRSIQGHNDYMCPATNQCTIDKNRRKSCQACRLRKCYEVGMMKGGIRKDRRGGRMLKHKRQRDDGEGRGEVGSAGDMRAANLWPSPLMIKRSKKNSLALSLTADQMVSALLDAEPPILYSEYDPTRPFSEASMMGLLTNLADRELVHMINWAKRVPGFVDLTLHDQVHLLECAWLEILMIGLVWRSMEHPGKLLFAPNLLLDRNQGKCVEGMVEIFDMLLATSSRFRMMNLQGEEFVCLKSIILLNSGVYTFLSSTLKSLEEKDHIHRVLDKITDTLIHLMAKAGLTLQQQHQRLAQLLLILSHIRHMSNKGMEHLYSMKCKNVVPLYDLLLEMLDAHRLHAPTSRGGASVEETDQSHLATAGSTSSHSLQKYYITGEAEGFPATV
Outline: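 ER-alpha-UAS-bla GripTite HEK293 cells, 5000/well in 2% charcoal/dextran-stripped FBS medium, treated with compound titrations 18 h at 37 C. CCF4 beta-lactamase read by fluorescence after 2 h RT; normalised to 20 nM 17-beta-estradiol (100%) and DMSO (0%), Hill fit for EC50 and efficacy.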

[7] = target: DNA dC->dU-editing enzyme APOBEC-3G (Homo sapiens) (UniProt Q9HC16); test: qHTS for inhibitors of Vif-A3G interactions: Validation (AID 588379); further: 0% is about no effect
DNA dC->dU-editing enzyme APOBEC-3G (Homo sapiens), sequence (Q9HC16 whole entry, looked up): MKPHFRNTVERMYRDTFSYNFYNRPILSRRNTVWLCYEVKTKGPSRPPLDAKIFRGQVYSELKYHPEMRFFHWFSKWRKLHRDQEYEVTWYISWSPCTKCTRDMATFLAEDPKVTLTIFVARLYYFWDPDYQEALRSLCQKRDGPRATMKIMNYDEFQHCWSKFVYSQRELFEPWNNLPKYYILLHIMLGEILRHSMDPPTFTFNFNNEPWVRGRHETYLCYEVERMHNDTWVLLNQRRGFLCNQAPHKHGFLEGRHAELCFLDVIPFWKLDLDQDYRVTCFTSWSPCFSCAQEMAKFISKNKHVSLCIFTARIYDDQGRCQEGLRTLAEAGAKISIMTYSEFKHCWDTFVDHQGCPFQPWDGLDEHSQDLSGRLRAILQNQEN
Outline: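 HeLa cells stably expressing Vif and A3G-eYFP, 700 cells/well, incubated overnight at 37 deg C, then exposed to compound overnight at 37 deg C. Inhibition of Vif-mediated degradation read as increased yellow fluorescence (Ex 488/Em 500-530) by laser-scanning cytometry.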

[8] = target: Androgen receptor (Homo sapiens) (UniProt P10275); test: qHTS assay for small molecule agonists of androgen receptor signaling (AID 588515; active means well fitted curve in the direction sought with a large enough effect in the signal ratio, with a control signal flat; the % refers to the signal ratio; further: on the % scale 0 is the no-effect control and ±100 the full control effect); details: AR-UAS-bla HEK293, beta-lactamase ratio, agonist 16 h; stronger effect = higher value
Androgen receptor (Homo sapiens), sequence (P10275 whole entry, looked up): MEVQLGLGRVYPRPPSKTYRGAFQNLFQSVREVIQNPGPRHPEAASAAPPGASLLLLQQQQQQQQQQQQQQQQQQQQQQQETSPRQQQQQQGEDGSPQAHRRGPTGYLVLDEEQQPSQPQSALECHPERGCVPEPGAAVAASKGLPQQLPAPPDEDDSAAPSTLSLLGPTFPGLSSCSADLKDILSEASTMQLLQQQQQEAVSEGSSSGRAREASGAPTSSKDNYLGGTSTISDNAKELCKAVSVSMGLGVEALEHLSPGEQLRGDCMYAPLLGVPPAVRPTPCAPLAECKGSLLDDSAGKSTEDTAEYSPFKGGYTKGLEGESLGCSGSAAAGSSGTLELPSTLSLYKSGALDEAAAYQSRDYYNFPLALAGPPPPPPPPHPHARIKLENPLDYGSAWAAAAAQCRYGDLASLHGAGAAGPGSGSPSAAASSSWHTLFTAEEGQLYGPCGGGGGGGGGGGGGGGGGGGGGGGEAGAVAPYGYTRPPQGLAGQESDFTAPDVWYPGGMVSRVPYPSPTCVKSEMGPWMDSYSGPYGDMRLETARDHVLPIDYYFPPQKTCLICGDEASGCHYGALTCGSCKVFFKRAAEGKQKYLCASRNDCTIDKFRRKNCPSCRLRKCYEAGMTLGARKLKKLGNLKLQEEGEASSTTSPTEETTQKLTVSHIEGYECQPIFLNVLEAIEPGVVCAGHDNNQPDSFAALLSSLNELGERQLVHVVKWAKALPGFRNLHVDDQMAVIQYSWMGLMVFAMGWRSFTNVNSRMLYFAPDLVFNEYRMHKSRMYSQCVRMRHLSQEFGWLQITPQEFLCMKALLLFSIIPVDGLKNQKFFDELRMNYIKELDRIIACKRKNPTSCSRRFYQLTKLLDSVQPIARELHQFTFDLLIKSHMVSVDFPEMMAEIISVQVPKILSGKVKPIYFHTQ
Outline: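 EC50 and efficacy came from Hill fits of titrations (up to 92 uM) normalized to 30 nM R1881 as 100% and DMSO as 0%. Compound exposure was 16 h at 37 C on AR-UAS-bla HEK293 cells, with a 405/460/530 nm CCF4 fluorescence read.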

[9] = target: Ubiquitin carboxyl-terminal hydrolase 1 (Homo sapiens) (UniProt O94782); test: Inhibitors of USP1/UAF1: Pilot qHTS (AID 504865); further: nearly all actives have a fitted effect of over 35% in size; further: potency means the concentration at half of the fitted maximal effect
Ubiquitin carboxyl-terminal hydrolase 1 (Homo sapiens), sequence (O94782 whole entry, looked up): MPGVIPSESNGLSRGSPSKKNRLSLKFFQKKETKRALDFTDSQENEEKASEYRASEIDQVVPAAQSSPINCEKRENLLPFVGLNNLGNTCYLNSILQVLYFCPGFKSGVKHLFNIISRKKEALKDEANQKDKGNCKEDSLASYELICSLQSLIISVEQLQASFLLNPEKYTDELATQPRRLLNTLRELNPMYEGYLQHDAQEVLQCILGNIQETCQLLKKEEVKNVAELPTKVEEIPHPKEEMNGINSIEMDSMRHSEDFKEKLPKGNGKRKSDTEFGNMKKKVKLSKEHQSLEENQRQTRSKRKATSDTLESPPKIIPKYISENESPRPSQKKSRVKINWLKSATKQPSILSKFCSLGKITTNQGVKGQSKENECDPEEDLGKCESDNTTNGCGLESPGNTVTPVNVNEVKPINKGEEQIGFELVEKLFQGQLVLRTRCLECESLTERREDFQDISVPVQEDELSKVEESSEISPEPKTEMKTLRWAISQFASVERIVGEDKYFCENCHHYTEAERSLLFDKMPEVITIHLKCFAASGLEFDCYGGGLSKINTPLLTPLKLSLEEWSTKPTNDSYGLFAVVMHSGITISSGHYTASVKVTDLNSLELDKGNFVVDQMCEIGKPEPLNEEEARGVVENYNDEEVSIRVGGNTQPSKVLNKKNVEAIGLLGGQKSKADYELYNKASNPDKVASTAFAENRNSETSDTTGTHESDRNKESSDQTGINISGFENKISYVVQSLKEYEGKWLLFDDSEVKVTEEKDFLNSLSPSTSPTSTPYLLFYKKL
Outline: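 Kinetic fluorescence assay: 1nM USP1/UAF1, 15 min compound preincubation, then 150nM Ub-Rho; 480/540 nm.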

[10] = target: Androgen receptor (Homo sapiens) (UniProt P10275); test: qHTS assay for small molecule antagonists of androgen receptor signaling (AID 588516; active means well fitted curve in the direction sought with a large enough effect in the signal ratio, with a control signal flat, not every such curve was filed as active; the % refers to the signal ratio; further: on the % scale 0 is the no-effect control and ±100 the full control effect)
Outline: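 Antagonist-mode qHTS: inhibition of R1881 (10 nM)-driven beta-lactamase expression in GripTite HEK 293 cells is measured after 16 h; values are Hill-derived IC50s normalized between R1881 and DMSO wells.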

Cn1c(=O)c2[nH]cnc2n(C)c1=O
inactive: Potency [1] | Potency [2] | outcome [3] | outcome [4] | Potency [5] | outcome [6]

O=C(c1ccc(OCCN2CCCCC2)cc1)c1c(-c2ccc(O)cc2)sc2cc(O)ccc12
inactive: Potency [1] | outcome [3]

COc1cc2c(c(OC)c1OC)-c1ccc(OC)c(=O)cc1[C@@H](NC(C)=O)CC2
inactive: Potency [1] | Potency [2] | outcome [3] | outcome [4] | Potency [5] | outcome [7] | outcome [6] | activation [8] -5.98% and 0.799% and 0.899%

CN1CCN(CCCN2c3ccccc3Sc3ccc(Cl)cc32)CC1
inactive: Potency [1] | outcome [3]

Clc1ccc2c(c1)C(N1CCNCC1)=Nc1ccccc1O2
inactive: Potency [1] | outcome [3]

CC(C)(C)C(=O)Oc1ccc(S(=O)(=O)Nc2ccccc2C(=O)NCC(=O)O)cc1
inactive: Potency [9]

Cn1c(=O)c2c(ncn2C)n(C)c1=O
inactive: Potency [1] | outcome [4] | Potency [5] | outcome [7]

CS(=O)(=O)CCNCc1ccc(-c2ccc3ncnc(Nc4ccc(OCc5cccc(F)c5)c(Cl)c4)c3c2)o1
inactive: Potency [9]

Cc1ccccc1N1C(=O)c2cc(S(N)(=O)=O)c(Cl)cc2NC1C (stereo unspecified)
inactive: Potency [1] | outcome [3] | outcome [4] | Potency [5]

CN(C)CCCN1c2ccccc2CCc2ccc(Cl)cc21
inactive: Potency [1] | outcome [7]

CN(C)C(=O)C(CCN1CCC(O)(c2ccc(Cl)cc2)CC1)(c1ccccc1)c1ccccc1
inactive: Potency [1] | outcome [3] | Potency [9] | outcome [7]

Nc1c2c(nc3ccccc13)CCCC2
inactive: Potency [2] | outcome [3] | outcome [4] | outcome [7] | outcome [6]

CC(C)(Oc1ccc(C2CC2(Cl)Cl)cc1)C(=O)O (stereo unspecified)
inactive: Potency [1] | outcome [3] | outcome [4] | Potency [5] | activation [8] -8.82% | outcome [10]

CCCCc1oc2ccccc2c1C(=O)c1cc(I)c(OCCN(CC)CC)c(I)c1
inactive: outcome [3]

CCC1(C)CC(=O)NC1=O (stereo unspecified)
inactive: Potency [1] | outcome [3] | outcome [4] | Potency [5]

CN1CCN(C2=Nc3cc(Cl)ccc3Nc3ccccc32)CC1
inactive: Potency [1] | outcome [3] | outcome [7]

CS(=O)(=O)Nc1ccc([N+](=O)[O-])cc1Oc1ccccc1
inactive: Potency [1] | Potency [5]

NC12CC3CC(CC(C3)C1)C2
inactive: Potency [1] | Potency [9] | outcome [4] | Potency [5]

O=c1c(O)c(-c2ccc(O)c(O)c2)oc2cc(O)cc(O)c12
inactive: outcome [3] | outcome [4] | Potency [5] | outcome [7]

CC(=O)OCC(CCn1cnc2cnc(N)nc21)COC(C)=O
inactive: Potency [9]

CC1COc2c(N3CCN(C)CC3)c(F)cc3c(=O)c(C(=O)O)cn1c23 (stereo unspecified)
inactive: Potency [1] | outcome [3] | outcome [4] | Potency [5]

CN1CCN2c3ccccc3Cc3ccccc3C2C1 (stereo unspecified)
inactive: Potency [1] | outcome [4]

Cc1cn([C@H]2C[C@H](N=[N+]=[N-])[C@@H](CO)O2)c(=O)[nH]c1=O
inactive: outcome [3] | Potency [9] | outcome [4] | Potency [5] | outcome [6]

CN(Cc1cnc2nc(N)nc(N)c2n1)c1ccc(C(=O)N[C@@H](CCC(=O)O)C(=O)O)cc1
inactive: outcome [3] | Potency [9] | outcome [4] | Potency [5] | outcome [7] | activation [8] 0.214%

Cn1cnc2c1c(=O)[nH]c(=O)n2C
inactive: Potency [1] | outcome [3] | outcome [4] | Potency [5] | outcome [7]

NCCCCCC(=O)O
inactive: outcome [3] | outcome [4] | Potency [5]

CN(C)c1nc(N(C)C)nc(N(C)C)n1
inactive: Potency [1] | outcome [3] | outcome [4] | Potency [5]

CN(C)CCOC(c1ccccc1)c1ccccc1
inactive: Potency [1] | outcome [3] | outcome [4] | outcome [6] | outcome [10]

COc1ccc2c(c1)c(CC(=O)O)c(C)n2C(=O)c1ccc(Cl)cc1
inactive: Potency [1] | outcome [3] | outcome [4] | Potency [5] | outcome [7] | activation [8] -9.17%

COc1cc2nc(N3CCN(C(=O)c4ccco4)CC3)nc(N)c2cc1OC
inactive: Potency [1] | outcome [3] | outcome [7]

CCc1cccc2c3c([nH]c12)C(CC)(CC(=O)O)OCC3 (stereo unspecified)
inactive: Potency [1] | outcome [3] | outcome [4] | Potency [5]

CCOC(=O)Nc1ccc(NCc2ccc(F)cc2)nc1N
inactive: outcome [3] | outcome [4] | Potency [5]

OCCN(CCO)c1nc(N2CCCCC2)c2nc(N(CCO)CCO)nc(N3CCCCC3)c2n1
inactive: outcome [3] | Potency [5] | outcome [7]
active: Potency [9] 31.6 µM and 22.4 µM

CC(COc1ccccc1)N(CCCl)Cc1ccccc1 (stereo unspecified)
inactive: Potency [1] | outcome [3] | outcome [4] | Potency [5]

CN1CCC(=C2c3ccccc3C=Cc3ccccc32)CC1
inactive: Potency [1] | outcome [3] | outcome [4] | outcome [7]

O=C(Nc1ccc([N+](=O)[O-])cc1Cl)c1cc(Cl)ccc1O
inactive: Potency [1] | outcome [3] | Potency [5]

N[C@@H](Cc1c[nH]c2ccc(O)cc12)C(=O)O
inactive: Potency [1] | outcome [3] | outcome [4] | Potency [5] | outcome [6]
